In all, about 360,000 compounds went through this assay and about 5,000 (1.4%) were called active.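 The calls were made as follows: active = inhibition of 50% or more, scaled per plate between neutral and stimulator controls; inactive = the rest.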 The full list was thinned out, with actives kept by preference.

In PubChem BioAssay AID602449 (Sanford-Burnham Center for Chemical Genomics, 2012) one finds inhibition data, which are given here for 25 molecules.

The nature of the assay: blockers of Ca2+-induced mitochondrial swelling – biochemical, isolated mouse mitochondria, absorbance, primary screen (AID 602449).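 Also: 0% = DMSO wells given calcium and 100% = 1 mM EGTA wells.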 Conditions: 30 min, at 10 µM, active compounds read high.
In the case of `COc1ccccc1N1CC(C(=O)Nc2nnc(SCC(=O)NC(C)C)s2)CC1=O` (stereo not given), the inhibition was 0.4% (inactive).

As for `CCN(CC)S(=O)(=O)c1ccc(N(C)Cc2ccc(C(F)(F)F)cc2)nc1`, the inhibition is 94% (active).

For the molecule `CC1(C)CC(=O)c2sc(N)nc2C1`, the inhibition was 83.2% (active).

Regarding `O=C(Nc1ccc(F)cc1)C1CCN(C(=O)c2ccc([N+](=O)[O-])cc2)CC1`, the inhibition was 0.6% (inactive).

Take `COc1ccc(OC)c(C(=O)NC2CCCc3c2cnn3-c2cc(C)cc(C)c2)c1` (stereo not given): the inhibition was 1.5% (inactive).

`CC1CCC(N2CC(=O)N(Cc3ccc4c(c3)OCO4)C(c3ccc(F)cc3)C2=O)CC1` (stereo not given): the inhibition was -0.9% (inactive).

For the molecule `CCOC(=O)C1CCCN(S(=O)(=O)c2ccc(-n3cnnn3)c(C)c2)C1` (stereo not given), the inhibition was 0.9% (inactive).

As for `Cn1c(N2CCOCC2)c(C=O)c2ccccc21`, the inhibition is -0.1% (inactive).

As for `COc1ccc(C(=O)COC(=O)CN2C(=O)C3CC=CCC3C2=O)c(OC)c1` (stereo not given), the inhibition was -2.3% (inactive).

On to `CN(c1ccccc1)S(=O)(=O)c1cccc(NC(=O)Cc2c(F)cccc2Cl)c1`, for which the inhibition is 18.1% (inactive).

For `CCOC(=O)c1cnc(Nc2nc3ccccc3o2)nc1CSC(=S)N1CCCCC1`, the inhibition is 1.4% (inactive).

For `O=C(O)CSC(NC(=O)c1cccnc1)(C(F)(F)F)C(F)(F)F`, the inhibition was -1.1% (inactive).

As for `O=C(Nc1ccc(Cl)cc1)Nc1nnc(/C=C/c2ccccc2)s1`, the inhibition was 89.9% (active).

Consider `C/C(=N\Nc1ccc(S(N)(=O)=O)cc1[N+](=O)[O-])c1cccs1`, for which the inhibition was 2.3% (inactive).

For the molecule `FC(F)(F)COc1nc(N2CCCCC2)nc(N2CCNCC2)n1`, the inhibition was 78.3% (active).

For `COc1cccc(NC(=O)Nc2nnc(N3CCCCC3C)s2)c1` (stereo not given), the inhibition is 0.5% (inactive).

Take `CCN(CC)S(=O)(=O)c1ccc(N(C)Cc2cccc(OC)c2OC)nc1`: the inhibition was 3.9% (inactive).

In the case of `Cc1ccc(C(=O)c2ccc(N3CCN(C)CC3)c([N+](=O)[O-])c2)cc1`, the inhibition was 0.6% (inactive).

For `CC(=O)N/N=C(\C)c1ccc(Br)cc1Br`, the inhibition is -4.6% (inactive).

Turning to `CC(C)c1ccc(NC(=S)NC2CC3C=CC2C3)cc1` (stereo not given), the inhibition is 73.8% (active).

Regarding `NC(N)=N/N=C/c1ccc(OCc2ccc(Cl)cc2Cl)cc1`, the inhibition was 6% (inactive).

For `CCN(CC(=O)NCCCN1CCOCC1)S(=O)(=O)c1cc(Cl)ccc1Cl`, the inhibition was -1.1% (inactive).

Turning to `COc1ccc(Cl)cc1NC(=O)CN(C)Cc1ccc(OC)c(OC)c1`, the inhibition is 0.9% (inactive).

For `COc1cccc(NC(=O)CSc2nnc(Cc3ccc(OC)c(OC)c3)o2)c1`, the inhibition is -0.5% (inactive).

Regarding `Cc1[nH]c2ccccc2c1-c1ccc(Cl)nn1`, the inhibition was -1% (inactive).

For orientation: inhibition means the relative decrease from the control value, in per cent.
